# Reference: ChEMBL document CHEMBL4513146, “CO-ADD screening of Karazin Kharkiv National University (Ukraine) compounds”
# Potency and affinity values are given separately.
# Tests used:
# Staphylococcus aureus = conditions: Concentration 32 ug.mL-1;; ASSAY_TEST Inhibition of Bacterial Growth; detection method Absorption (OD600); MEDIA CAMHB; plate type 384well; NBS; CORNING #3640; time 18 hr
# Escherichia coli = conditions: Concentration 32 ug.mL-1;; ASSAY_TEST Inhibition of Bacterial Growth; detection method Absorption (OD600); MEDIA CAMHB; plate type 384well; NBS; CORNING #3640; time 18 hr
Structure (SMILES),Inhibition (Staphylococcus aureus),Inhibition (Escherichia coli)
O=C(Cn1nc2c(N3CCOCC3)nccn2c1=O)N1CCN(c2ccccc2F)CC1,14.68%,2.59%
Cc1ccc(NC(=O)Cn2c(=O)c3nnc(C(C)C)n3c3ccccc32)cc1F,13.81%,1.95%
COc1ccc(Cn2nc3ccc(-c4ccccc4)nn3c2=O)cc1F,20.86%,2.33%
O=S(=O)(c1ccc2nncn2c1)N(Cc1cccc(F)c1)c1ccc(F)c(F)c1,3.37%,-6.8%
CC(C)CCn1c(=O)c2sccc2n2c(=O)n(CC(=O)N3CCC(Cc4ccccc4)CC3)nc12,-19.02%,-15.19%
CC(=O)Nc1ccc(NC(=O)CSc2nc3ccccc3n3cnnc23)cc1,-1.2%,2.28%
COc1cccc(-n2ccn3c(SC(C)C(=O)c4ccc(C)c(C)c4)nnc3c2=O)c1 (centres undefined),13.98%,1.22%
Cc1cc(Br)ccc1NC(=O)Cn1nc2c(SC3CCCCC3)nccn2c1=O,6.25%,-6.44%
COc1ccc(-c2cc3c4nnc(SCC(=O)NCc5cccc(OC)c5OC)n4ccn3n2)cc1,4.12%,-5.71%
Cc1nnc2ccc(S(=O)(=O)N(Cc3cccc(F)c3)c3cccc(Cl)c3)cn12,1.14%,-14.72%
O=S(=O)(c1cccn2cnnc12)N(Cc1cccc(Cl)c1)c1ccc(F)cc1,-11.31%,-14.45%
O=C(Cn1nc2ccc(Sc3ccccc3)nn2c1=O)Nc1ccc(F)c(Cl)c1,8.3%,-2.75%
CCCc1ccc(S(=O)(=O)Nc2ccc3nncn3n2)cc1,16.11%,2.74%
COc1ccc(OC)c(NC(=O)Cn2nc3c4cc(-c5ccc(F)cc5)nn4ccn3c2=O)c1,7.29%,-2.37%
CCC(C)NC(=O)Cn1nc2n(CCC(C)C)c(=O)c3sccc3n2c1=O (centres undefined),-2.65%,-5.43%
COc1ccc(-c2cc3c4nnc(SCC(=O)Nc5cccc(C)c5C)n4ccn3n2)cc1,-11.43%,-10.61%

Structure (SMILES),Inhibition (Staphylococcus aureus),Inhibition (Escherichia coli)
CCOc1ccc(-n2ccn3c(SCC(=O)Nc4cccc(Cl)c4)nnc3c2=O)cc1,-0.75%,2.43%
Cc1cccc(Oc2nc3ccccc3n3c(=O)n(CC(=O)Nc4cccc(C#N)c4)nc23)c1C,-4.2%,-5.56%
COc1cccc(Sc2nc3ccccc3n3c(=O)n(CC(=O)Nc4ccc(Cl)cc4)nc23)c1,1.75%,-3.52%
CCc1ccc(NC(=O)CSc2nnc3c(=O)n(-c4ccccc4)ccn23)cc1,7.36%,-2.07%
COc1ccc(NC(=O)Cn2nc3cc(C)nc(Nc4ccc(F)c(C)c4)n3c2=O)cc1,-1.45%,-6.2%
Cc1ccc(NC(=O)CSc2nnc3c(=O)n(-c4ccccc4)ccn23)c(C)c1,7.2%,-16.98%
CCC(Sc1nnc2c(=O)n(-c3cccc(OC)c3)ccn12)C(=O)Nc1cc(C)ccc1C (centres undefined),5.06%,-5.33%
Cc1nnc2ccc(S(=O)(=O)N(Cc3cccc(F)c3)c3cc(F)cc(F)c3)cn12,9.82%,-6.06%
Cc1cc(C)cc(NC(=O)Cn2nc3c(N4CCCC4)nccn3c2=O)c1,12.35%,-0.75%
Cc1ccc(-c2ccc3nn(CC(=O)Nc4ccc(Cl)cc4)c(=O)n3n2)cc1C,7.83%,-3.03%
Cc1ccc(-c2ccc3nn(CC(=O)Nc4ccc(Cl)c(C(F)(F)F)c4)c(=O)n3n2)cc1C,-0.53%,-10.28%
N#Cc1cccc(NC(=O)CSc2nnc3c4cc(-c5ccc(F)cc5)nn4ccn23)c1,11.69%,-2.69%
Cc1ccc(-c2ccc3nn(Cc4nc(-c5ccc(OC(F)(F)F)cc5)no4)c(=O)n3n2)cc1,8.38%,-3.94%
COC(=O)c1ccccc1NC(=O)Cn1nc2c(SC3CCCCC3)nccn2c1=O,-10.07%,-11.96%
CCCCOc1ccc(-c2cc3c4nnc(SCC(=O)Nc5ccc(C)c(C)c5)n4ccn3n2)cc1,10.66%,-4.59%
COc1cccc(Oc2nccn3c(=O)n(CC(=O)Nc4ccc(Br)cc4F)nc23)c1,14.87%,-0.07%
